According to PubChem BioAssay AID485317 (Broad Institute, 2010):
Several values for one entry are separate records, joined by “and”; a condition that tells them apart may be missing. Equal values may be shown once. Hit rate of the full screen: of about 290,000 compounds, about 11,000 (3.8%) were called active. The sample holds actives, similar compounds and a random draw of the others, so the mix is not that of the screen.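 Rule for the calls: active = mean replicate inhibition above about 79%, with every replicate also reaching it (limit read from the data); inconclusive = only one of the two criteria met; inactive = mean below limit and not every replicate reaching it.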 Some compounds were tested as several samples or in several runs, with calls that do not always agree.

Each molecule was assayed against FAD-linked sulfhydryl oxidase ALR (Homo sapiens) (UniProt P55789) (assay: inhibitors of human ALR sulfhydryl oxidase, primary screen, biochemical, H2O2 detection, HRP-luminol luminescence, single point (AID 485317)). Settings: purified ALR, DTT oxidation, stronger effect = higher value, concentration not given here.
Sequence of FAD-linked sulfhydryl oxidase ALR (Homo sapiens) (P55789 whole entry, looked up): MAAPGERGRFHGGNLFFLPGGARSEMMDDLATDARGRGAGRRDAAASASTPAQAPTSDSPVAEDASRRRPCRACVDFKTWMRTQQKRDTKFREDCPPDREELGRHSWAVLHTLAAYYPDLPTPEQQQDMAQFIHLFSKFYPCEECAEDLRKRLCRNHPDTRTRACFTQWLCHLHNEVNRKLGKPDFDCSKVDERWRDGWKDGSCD

SMILES	inhibition
CC(C)Cn1c(CCC(=O)O)ccc1-c1cccs1	98.9% (active)
O=C(Cn1c[n+](CC(=O)c2ccc([N+](=O)[O-])cc2)cn1)c1ccc([N+](=O)[O-])cc1	-22% (inactive) and 98.8% (active)
COc1cccc(NC(=S)NCc2ccccn2)c1	-3.74% (inactive)
CN(C(=O)CSc1nc(C2CC2)nc2ccccc12)c1nc(-c2ccccc2)cs1	98.6% (active)
Cc1cc(NC(=O)CSc2nc3ccccc3n2CC(C)C)no1	-5.8% (inactive)
COc1ccc(NC(=O)CN(C)C(=O)c2cc(-c3ccc(C)o3)nc3ccccc23)cc1	-3.77% (inactive)
CCc1cc(-c2n[nH]c(=S)n2CC(C)C)cs1	94.7% (active)
COc1ccc(C(=O)NNc2cc(C)nc(NNC(=O)c3ccc(OC)cc3)n2)cc1	12.7% (inactive)
O=C(NNc1ccccn1)c1ccc(Cl)nc1	91.6% (active)
CC(=O)N/C(=C\c1ccccc1)C(=O)OC(C)C(=O)N(C)c1ccccc1 (stereo not drawn)	0.887% (inactive)
CNC(C)C#Cc1ccc2sc3cc(OC)c(OC)cc3c(=O)c2c1 (stereo not drawn)	-24.4% (inactive)
Cc1ccc(S(=O)(=O)N2CCCCC2)cc1C(=O)N(C)CC(=O)Nc1cccc(F)c1	-10.8% (inactive)
O=C(c1cnccn1)N1CCN(S(=O)(=O)c2cccc(Cl)c2)CC1	-2.25% (inactive)
Cc1ccc(S(=O)(=O)N2C3C=CC(C3)C2C(=O)O)cc1 (stereo not drawn)	89.7% (active)
CN(NS(=O)(=O)c1cccs1)c1ncc(C(F)(F)F)cc1Cl	-1.63% (inactive)
COc1ccc(C(=O)OCC(=O)NCCCc2ccccc2)cc1OC	1.14% (inactive)
O=C(CCCN=C1NS(=O)(=O)c2ccccc21)OCC(=O)c1ccc(F)c(F)c1	-7.91% (inactive)
CCC(O)CNc1nc(-n2nc(C)cc2C)nc2sc3c(c12)CC(C)(C)OC3 (stereo not drawn)	-2.25% (inactive)
OC(COCc1ccco1)CN1CCN(c2ccccc2)CC1 (stereo not drawn)	74.6% (inactive)
CCc1ccc(NC(=O)Cn2ncn3c(cc4ccccc43)c2=O)cc1	3.26% (inactive)

SMILES	inhibition
CCCSc1ccc([C@H]2N[C@@](Cc3ccccc3)(C(=O)OC)[C@H]3C(=O)N(C)C(=O)[C@@H]23)cc1	4.44% (inactive)
Cc1ccc2nc(/C(C#N)=C\c3ccc(OC(=O)c4cccs4)cc3)[nH]c2c1	-13.7% (inactive)
O=C1CN(C(=O)COc2c(Cl)cccc2Cl)c2ccccc2N1	-8.36% (inactive)
Cc1ccc(C(=O)Nc2ccc3c(c2)OCCO3)cc1S(=O)(=O)N1CCOCC1	-6.89% (inactive)
CS(=O)(=O)c1ccc(C(=O)NNC(=O)c2cccs2)cc1	-4.92% (inactive)
COc1ccc(-c2nc(CS(=O)CC(=O)N3CCc4ccccc4C3)c(C)o2)cc1 (stereo not drawn)	99% (active)
CCC(=O)Nc1ccc(C(=O)CSc2nnc(CNc3ccc(Cl)cc3)o2)cc1OC	0.831% (inactive)
COc1ccc(/C=C/C(=O)c2ccc(OC)cc2O)cc1	-17.6% (inactive)
C/C(=C/c1ccccc1)C(=O)N1CCN(c2ccccc2)CC1	44% (inactive)
O=c1oc(-c2ccco2)nc2sc3c(c12)CCCCC3	88.4% (active)
O=C(Nc1ccccn1)C1CCN(S(=O)(=O)c2ccc3c(c2)OCCO3)CC1	1.39% (inactive)
Cc1ccc(C(=O)N/C(=C/c2cccs2)C(=O)N2CCCCC2)cc1	88.2% (active)
O=C(CCNC(=O)c1ccc(Br)cc1)Nc1cccc(S(=O)(=O)N2CCCCC2)c1	-14.1% (inactive)
Cc1cccc(N=C2NC(=O)/C(=C/c3cn(C)c4ccccc34)S2)c1	-1.56% (inactive)
CCOc1ccc(-c2ccc(SCC(=O)N3CCOCC3)nn2)cc1	-5.59% (inactive)
O=C(NNC(=O)c1cccc(S(=O)(=O)Nc2ccc(Cl)cc2)c1)c1ccc(=O)[nH]c1	-5.3% (inactive)
COCCn1c(SCC(=O)Nc2ccc3c(c2)CCC3)nc2ccccc2c1=O	-0.883% (inactive)
CC(=O)c1c(C)[nH]c(C(=O)CN2C(=O)NC(C)(C)C2=O)c1C	0.194% (inactive)
COc1cc(Cl)c(C)cc1NC(=O)CSc1nnc(CN2CCCC2)o1	-7.65% (inactive)
Cc1ccccc1NC(=O)Nc1ccccc1N1CCCCC1	-4.73% (inactive)

SMILES	inhibition
CN(C(=O)c1cccc(NC(=O)C2CCN(C(=O)OC(C)(C)C)CC2)c1)C1CCC1	4.19% (inactive)
Cc1ccc(F)cc1S(=O)(=O)Nc1cccc(C(=O)N2CCCC(C(N)=O)C2)c1 (stereo not drawn)	-5.56% (inactive)
CC1(C)O[C@H]2CC(=O)OCC23[C@H]2CC[C@@]4(C)[C@H](c5ccoc5)OC(=O)[C@H]5O[C@]54[C@]2(C)C(=O)C[C@@H]13 (stereo partly drawn)	-10.7% (inactive)
Cc1nn(CC(=O)NCC2CCCO2)c(=O)c2cc3ccccc3n12 (stereo not drawn)	-2.19% (inactive)
Cc1ccc(Nc2nc(-c3ccc(O)cc3O)cs2)nc1	98.8% (active)
C=CCn1c(SCc2ccc(C(=O)NCCO)cc2)nc2ccccc2c1=O	98.7% (active)
CCn1c(NC(=O)c2ccccc2)c(-c2cccs2)c(=O)c2ccccc21	-3.02% (inactive)
N#Cc1cccc(Nc2c3c(nc4ccccc24)CCCC3)c1	-9.75% (inactive)
COc1cc(/C=C2\CCCc3c2nc2ccccc2c3C(=O)O)cc(Cl)c1O	98.2% (active)
Cc1ccc(SC(CC(=O)c2ccc(C(C)(C)C)cc2)C(=O)O)cc1 (stereo not drawn)	97.7% (active)
O=C(CSc1nccn1-c1cccc(F)c1)NC1CCCC1	-4.77% (inactive)
COc1ccc(C(O)(C2CCCCC2)C(CN2CCCC2)c2ccccc2)cc1 (stereo not drawn)	-2.71% (inactive)
O=C(COc1cccnc1[N+](=O)[O-])Nc1ccc(Cl)cc1F	-1.28% (inactive)
COC(=O)CNS(=O)(=O)c1ccc(OC)cc1	-8.89% (inactive)
CC(CCc1ccccc1)NC(=O)c1ccc(Br)o1 (stereo not drawn)	-19.9% (inactive)
Cc1csc(=O)n1CC(=O)Nc1ccc(S(C)(=O)=O)cc1	2.59% (inactive)
O=C(Cn1cnc2c(nnn2-c2ccccc2)c1=O)N1CCC(Cc2ccccc2)CC1	-5.43% (inactive)
Cc1ccc(C)c(NC(=O)COC(=O)c2nn(C)c(=O)c3ccccc23)c1	-9.61% (inactive)
